T cruzi growth: T. cruzi intracellular proliferation inhibitors, primary screen, cell-based, beta-gal Tulahuen parasites, NIH3T3 host, luminescence; T. cruzi beta-gal in NIH3T3, GalScreen luminescence, 90 h; inhibition, % at 8.34 µM; hit rate 5.9% among 77,000; AID 624255, 2012;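 active = mean inhibition above about 93%, with at least 55% of replicates each passing it, limit read from the data, passing the limit was not always enough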
Pf Dd2 inh: P. falciparum Dd2 growth inhibitors, primary screen, SYBR Green fluorescence, single dose replicates; 72 h; stronger effect = lower value; activity change, % at 10 µM; hit rate 2.3% among 94,000; AID 1159554, 2015; in the data active = activity change below about -80%
C diff growth: C. difficile growth inhibitors, primary screen, HTS. Clostridium difficile clinical isolate growth, OD600, 24 h; stronger effect = lower value. hit rate 0.25% among 86,000. growth activity, negative = inhibition, % at 16 µg/mL (by protocol). AID 1259249, 2017;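 active = mean growth activity at or below -80% and every replicate also at or below -80%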;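 note: 0% = DMSO wells and -100% = levofloxacin 16 µg/mL wells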
Active calls of the source: *; ? = inconclusive; . = not tested or not shown. Shown are actives, neighbours in structure and some others; about 6.7% of the full set was active somewhere.

SMILES	T cruzi growth	Pf Dd2 inh	C diff growth
COc1ccccc1CNC(=O)C[C@H]1CC[C@H]2[C@@H](COC[C@@H](O)CN2Cc2ccc3c(c2)OCO3)O1	18	4	3
C[C@@H]1CCCCO[C@@H](CN(C)Cc2ccc(Cl)c(Cl)c2)[C@H](C)CN([C@H](C)CO)C(=O)c2cc(NC(=O)Nc3ccc(C(F)(F)F)cc3)ccc2O1	51	-86*	21
CNC[C@@H]1Oc2ncc(-c3cccc(F)c3)cc2C(=O)N([C@H](C)CO)C[C@@H]1C	25	0	1
Cc1noc(C)c1NC(=O)N(C)C[C@@H]1Oc2ccc(NC(=O)NC3CCCCC3)cc2CC(=O)N([C@@H](C)CO)C[C@H]1C	-3	3	0
CC(C)C#Cc1ccc([C@@H]2[C@H](CO)N3CCCCN(C(=O)c4ccc5c(c4)OCO5)C[C@@H]23)cc1	35	-83*	-15
COc1cccc(S(=O)(=O)N(C)C[C@@H]2Oc3cc(C#CCN(C)C)ccc3S(=O)(=O)N([C@H](C)CO)C[C@H]2C)c1	?	-75	-3
COc1ccc(S(=O)(=O)N(C)C[C@@H]2OCCCC[C@H](C)Oc3ccc(NS(=O)(=O)c4ccc(Cl)cc4)cc3C(=O)N([C@H](C)CO)C[C@@H]2C)cc1	.	-89*	0
C[C@H]1CN([C@@H](C)CO)C(=O)c2ccccc2-c2ccccc2CO[C@@H]1CN(C)C(=O)Nc1ccc(-c2ccccc2)cc1	.	-86*	-15
C[C@H](CO)N1C[C@H](C)[C@@H](CN(C)Cc2ccccc2)Oc2ccc(NC(=O)Cc3ccccc3)cc2CC1=O	95	-38	-3
C[C@H](CO)N1C[C@H](C)[C@H](CN(C)Cc2ccccn2)Oc2cc(-c3ccc(C#N)cc3)ccc2S1(=O)=O	.	-15	1
C[C@@H]1CN([C@H](C)CO)C(=O)c2cccc(NC(=O)C3CCOCC3)c2O[C@@H]1CN(C)S(C)(=O)=O	-6	36	-4
CN1c2ccc(C#Cc3cccnc3)cc2[C@@H]2[C@@H](CCN2C(=O)C2CCCC2)[C@H]1CO	.	-66	-14
C[C@@H]1CN([C@H](C)CO)C(=O)c2cc(NC(=O)Nc3ccccc3)ccc2O[C@@H](C)CCCCO[C@H]1CN(C)S(=O)(=O)c1ccc(Cl)cc1	-6	-81*	.
O=C(c1cnccn1)N1CC(=O)N2[C@@H](CO)[C@@H](c3ccc(C#CCc4ccccc4)cc3)[C@@H]2C1	.	-83*	-10
C[C@H]1CN([C@@H](C)CO)C(=O)c2cc(NC(=O)Cc3cn(C)c4ccccc34)ccc2O[C@@H]1CN(C)S(=O)(=O)c1ccccc1	13	-84*	4
O=C(C[C@@H]1CC[C@@H](NC(=O)Nc2ccccc2F)[C@@H](CO)O1)NCc1ccc(Cl)cc1	57	1	4
O=S(=O)(NC[C@@H]1N[C@@H](CO)[C@@H]1c1ccccc1)c1ccccc1	61	1	-4
C[C@H](CO)N1C[C@H](C)[C@H](CN(C)C(=O)c2ccncc2)Oc2ncc(C3=CCCCC3)cc2C1=O	30	6	-4
O=C(C[C@H]1C[C@H]2c3cc(NC(=O)NC4CCCCC4)ccc3O[C@H]2[C@H](CO)O1)NCc1ccccc1	37	-55	.
O=C(C[C@@H]1C[C@@H]2c3cc(NS(=O)(=O)c4ccc(F)cc4)ccc3O[C@@H]2[C@H](CO)O1)NCC(F)(F)F	-5	0	-8
CO[C@@H]1CN(C)C(=O)c2cc(NC(=O)Nc3ccc(C(F)(F)F)cc3)ccc2OC[C@H](C)NC[C@H]1C	-132	-89*	.
CCS(=O)(=O)Nc1ccc2c(c1)C(=O)N(C)[C@H]1CC[C@H](CC(=O)Nc3ccc(Cl)cc3)O[C@@H]1CO2	8	13	-1
C[C@@H]1CN([C@@H](C)CO)C(=O)c2cc(NS(=O)(=O)c3ccccc3)ccc2O[C@@H](C)CCCCO[C@@H]1CN(C)S(=O)(=O)c1ccc(Cl)cc1	.	-85*	4
C[C@@H](NC(=O)C[C@@H]1CC[C@@H]2[C@H](COC[C@H](O)CN2Cc2cc(F)ccc2F)O1)c1ccccc1	-9	-57	8
C[C@@H]1CN([C@@H](C)CO)C(=O)c2cccc(NC(=O)CCCCCC(=O)Nc3ccccc3N)c2O[C@@H]1CN(C)Cc1ccncc1	.	-2	10
SMILES	T cruzi growth	Pf Dd2 inh	C diff growth
C[C@@H]1CCCCO[C@@H](CN(C)C(=O)CCCN(C)C)[C@H](C)CN([C@@H](C)CO)C(=O)c2cc(NS(=O)(=O)c3cn(C)cn3)ccc2O1	-102	53	0
C[C@H](CO)N1C[C@H](C)[C@@H](CN(C)Cc2cncnc2)Oc2ncc(C#CC3CCCCC3)cc2C1=O	47	23	-7
O=C1CN(S(=O)(=O)c2ccccc2)C[C@@H]2[C@H](c3ccc(C#CCc4ccccc4)cc3)[C@@H](CO)N12	.	-84*	11
O=C1CS(=O)(=O)C(c2ccccc2)N1c1cccc(Cl)c1 (stereo not drawn)	.	.	-2
Cc1ccccc1S(=O)(=O)N1CC(=O)N2[C@H](CO)[C@H](c3ccc(C#CC4CC4)cc3)[C@H]2C1	.	-28	-14
O=C(Nc1ccc(Cl)cc1)N1[C@@H]2CNC[C@H]1C2c1ccc(-c2ccccc2)cc1 (stereo partly drawn)	.	-9	-3
C[C@@H]1CN([C@@H](C)CO)C(=O)c2cc(NC(=O)Nc3cccc4ccccc34)ccc2O[C@@H]1CN(C)Cc1ccc2c(c1)OCO2	14	-36	19
C[C@H]1CN([C@@H](C)CO)C(=O)CCCn2cc(nn2)CO[C@@H]1CN(C)Cc1cccc(O)c1	15	0	.
C[C@H](CO)N1C[C@H](C)[C@@H](CN(C)C(=O)Cc2ccncc2)Oc2cc(C3=CCCCC3)ccc2S1(=O)=O	88	-77	3
C[C@@H]1CN([C@H](C)CO)C(=O)c2cc(NC(=O)c3ccncc3)ccc2O[C@@H](C)CCCCO[C@H]1CN(C)Cc1ccc(Cl)c(Cl)c1	.	-86*	13
C[C@H]1CN([C@@H](C)CO)S(=O)(=O)c2ccc(C#CC3CC3)cc2O[C@H]1CN(C)S(C)(=O)=O	.	30	2
CC(C)NC(=O)Nc1ccc2c(c1)C(=O)N([C@@H](C)CO)C[C@@H](C)[C@@H](CN(C)C(=O)Nc1ccccc1)OCCCC[C@H](C)O2	36	-23	7
C/C=C/c1ccc([C@H]2[C@@H](C#N)N(C(=O)NC3CCCC3)[C@@H]2CO)cc1	52	-84*	0
COc1ccc2c3c(n(C)c2c1)[C@@H](CO)N(C(=O)CC1CC1)CC31CN(Cc2ccncc2)C1	.	-21	-11

From PubChem BioAssay
